# Assay results published in paper PMC8384837, “Expanding the binding specificity for RNA recognition by a PUF domain”.
# How the values were obtained:
# Test in all cases: yeast three-hybrid, YBZ-1, SC-Leu-His + 0.5 mM 3-AT, 4 days
# Details in all cases: tags: N-Gal4 AD-HA kept; label: inside an RPR1-promoter hybrid RNA with tandem MS2 sites; ssRNA
# PUM1 PUF domain R5-LNL = PUM1 PUF domain R5-LNL (Homo sapiens, UniProt Q14671 828-1176, C1007L;R1008N;Q1011L)
# Outline: (§1)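 Matching RNA elements and Pumilio-1 PUF domain libraries, randomized at the three base-contacting residues of every repeat, were co-expressed from a centromeric plasmid in strain YBZ-1 (LexA–MS2 coat fusion, HIS3 reporter). The repeat regions were PCR-amplified and Illumina-sequenced from cells grown four days on SC-Leu (input) or SC-Leu-His + 0.5 mM 3-AT (selection). The interaction score is the log change in variant frequency from input to selection. It is computed in log2, with a pseudocount of 1 for absent variants.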
# PUM1 PUF domain R5-RSD = PUM1 PUF domain R5-RSD (Homo sapiens, UniProt Q14671 828-1176, C1007R;R1008S;Q1011D)
# Outline: as §1
# PUM1 PUF domain R5-SGT = PUM1 PUF domain R5-SGT (Homo sapiens, UniProt Q14671 828-1176, C1007S;R1008G;Q1011T)
# Outline: as §1
# PUM1 PUF domain R8-KHT = PUM1 PUF domain R8-KHT (Homo sapiens, UniProt Q14671 828-1176, N1122K;Y1123H;Q1126T)
# Outline: as §1
# PUM1 PUF domain R3-GPC = PUM1 PUF domain R3-GPC (Homo sapiens, UniProt Q14671 828-1176, C935G;R936P;Q939C)
# Outline: as §1
# PUM1 PUF domain R4-GPM = PUM1 PUF domain R4-GPM (Homo sapiens, UniProt Q14671 828-1176, N971G;H972P;Q975M)
# Outline: as §1
# PUM1 PUF domain R5-IYH = PUM1 PUF domain R5-IYH (Homo sapiens, UniProt Q14671 828-1176, C1007I;R1008Y;Q1011H)
# Outline: as §1
# PUM1 PUF domain R3-DWR = PUM1 PUF domain R3-DWR (Homo sapiens, UniProt Q14671 828-1176, C935D;R936W;Q939R)
# Outline: as §1
# PUM1 PUF domain R3-IWT = PUM1 PUF domain R3-IWT (Homo sapiens, UniProt Q14671 828-1176, C935I;R936W;Q939T)
# Outline: as §1
# PUM1 PUF domain R3-ARD = PUM1 PUF domain R3-ARD (Homo sapiens, UniProt Q14671 828-1176, C935A;Q939D)
# Outline: as §1
# Sequence of PUM1 PUF domain R3-DWR (Q14671 828-1176 C935D/R936W/Q939R): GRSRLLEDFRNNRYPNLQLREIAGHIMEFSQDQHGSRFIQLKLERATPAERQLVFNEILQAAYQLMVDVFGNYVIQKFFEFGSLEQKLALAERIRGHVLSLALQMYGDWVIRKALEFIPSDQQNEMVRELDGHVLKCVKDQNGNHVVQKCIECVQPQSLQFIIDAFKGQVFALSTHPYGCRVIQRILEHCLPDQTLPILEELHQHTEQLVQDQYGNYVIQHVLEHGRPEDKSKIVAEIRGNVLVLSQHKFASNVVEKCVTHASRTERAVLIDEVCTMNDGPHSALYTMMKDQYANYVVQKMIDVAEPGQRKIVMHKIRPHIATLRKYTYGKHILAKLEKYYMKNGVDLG
# Sequence of PUM1 PUF domain R5-RSD (Q14671 828-1176 C1007R/R1008S/Q1011D): as the sequence (Q14671 828-1176 C935D/R936W/Q939R) above, with D108C, W109R, R112Q, C180R, R181S, Q184D counted along it
# Sequence of PUM1 PUF domain R3-GPC (Q14671 828-1176 C935G/R936P/Q939C): as the sequence (Q14671 828-1176 C935D/R936W/Q939R) above, with D108G, W109P, R112C counted along it
# Sequence of PUM1 PUF domain R4-GPM (Q14671 828-1176 N971G/H972P/Q975M): as the sequence (Q14671 828-1176 C935D/R936W/Q939R) above, with D108C, W109R, R112Q, N144G, H145P, Q148M counted along it
# Sequence of PUM1 PUF domain R3-ARD (Q14671 828-1176 C935A/Q939D): as the sequence (Q14671 828-1176 C935D/R936W/Q939R) above, with D108A, W109R, R112D counted along it
# Sequence of PUM1 PUF domain R8-KHT (Q14671 828-1176 N1122K/Y1123H/Q1126T): as the sequence (Q14671 828-1176 C935D/R936W/Q939R) above, with D108C, W109R, R112Q, N295K, Y296H, Q299T counted along it
# Sequence of PUM1 PUF domain R5-IYH (Q14671 828-1176 C1007I/R1008Y/Q1011H): as the sequence (Q14671 828-1176 C935D/R936W/Q939R) above, with D108C, W109R, R112Q, C180I, R181Y, Q184H counted along it
# Sequence of PUM1 PUF domain R5-SGT (Q14671 828-1176 C1007S/R1008G/Q1011T): as the sequence (Q14671 828-1176 C935D/R936W/Q939R) above, with D108C, W109R, R112Q, C180S, R181G, Q184T counted along it
# Sequence of PUM1 PUF domain R3-IWT (Q14671 828-1176 C935I/R936W/Q939T): as the sequence (Q14671 828-1176 C935D/R936W/Q939R) above, with D108I, R112T counted along it
# Sequence of PUM1 PUF domain R5-LNL (Q14671 828-1176 C1007L/R1008N/Q1011L): as the sequence (Q14671 828-1176 C935D/R936W/Q939R) above, with D108C, W109R, R112Q, C180L, R181N, Q184L counted along it
sequence,measurement,setting,value
GGCUAGAACUAGUGGAUCCCCCGGCGCCCGGCGGCUCGAGCCCGGGUAAGUGUUAAUAGUCUGCAUGCCGCCGGGCGCCAUGCCUGCAGGUCGACUCUAGAAAACAUG,binding signal,PUM1 PUF domain R5-LNL,3.35 log2 enrichment (interaction score)
same,binding signal,PUM1 PUF domain R5-RSD,2.65 log2 enrichment (interaction score)
GGCUAGAACUAGUGGAUCCCCCGGCGCCCGGCGGCUCGAGCCCGGGUAAGUGUGAAUAGUCUGCAUGCCGCCGGGCGCCAUGCCUGCAGGUCGACUCUAGAAAACAUG,binding signal,PUM1 PUF domain R5-SGT,2.85 log2 enrichment (interaction score)
GGCUAGAACUAGUGGAUCCCCCGGCGCCCGGCGGCUCGAGCCCGGGUAAGCGUAAAUAGUCUGCAUGCCGCCGGGCGCCAUGCCUGCAGGUCGACUCUAGAAAACAUG,binding signal,PUM1 PUF domain R8-KHT,4.89 log2 enrichment (interaction score)
GGCUAGAACUAGUGGAUCCCCCGGCGCCCGGCGGCUCGAGCCCGGGUAAGUGUAAAUAGUCUGCAUGCCGCCGGGCGCCAUGCCUGCAGGUCGACUCUAGAAAACAUG,binding signal,PUM1 PUF domain R3-GPC,2.57 log2 enrichment (interaction score)
same,binding signal,PUM1 PUF domain R4-GPM,2.8 log2 enrichment (interaction score)
same,binding signal,PUM1 PUF domain R5-IYH,4.47 log2 enrichment (interaction score)
same,binding signal,PUM1 PUF domain R3-DWR,0.88 log2 enrichment (interaction score)
GGCUAGAACUAGUGGAUCCCCCGGCGCCCGGCGGCUCGAGCCCGGGUAAGUGUAAGUAGUCUGCAUGCCGCCGGGCGCCAUGCCUGCAGGUCGACUCUAGAAAACAUG,binding signal,PUM1 PUF domain R3-IWT,3.1 log2 enrichment (interaction score)
same,binding signal,PUM1 PUF domain R3-ARD,4.51 log2 enrichment (interaction score)
same,binding signal,PUM1 PUF domain R3-DWR,1.12 log2 enrichment (interaction score)
GGCUAGAACUAGUGGAUCCCCCGGCGCCCGGCGGCUCGAGCCCGGGUAAGUGUCAAUAGUCUGCAUGCCGCCGGGCGCCAUGCCUGCAGGUCGACUCUAGAAAACAUG,binding signal,PUM1 PUF domain R5-RSD,2.74 log2 enrichment (interaction score)
GGCUAGAACUAGUGGAUCCCCCGGCGCCCGGCGGCUCGAGCCCGGGUAAGUGUAAUUAGUCUGCAUGCCGCCGGGCGCCAUGCCUGCAGGUCGACUCUAGAAAACAUG,binding signal,PUM1 PUF domain R3-GPC,2.82 log2 enrichment (interaction score)
same,binding signal,PUM1 PUF domain R3-DWR,3.53 log2 enrichment (interaction score)
